# Test results: PubChem BioAssay
# A number with no mark means an inactive call. No rule for the calls is given here.
# System: Aerobactin synthetase IucA (Klebsiella pneumoniae hvKP1)
# Assay: IucA enzyme inhibition, primary screen, biochemical, Spectrum library (AID 1346200);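 also: 100% = wells without compound and 0% = wells lacking enzyme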
# Settings: malachite green pyrophosphate, A620, at 8 µM, stronger effect = lower value
row,Structure (SMILES),activity remaining
1,CC(=O)[C@@]1(O)CCC2C3C[C@H](C)C4=CC(=O)C=CC4(C)[C@@]3(F)[C@@H](O)C[C@@]21C (some centres undefined),114%
2,COC(=O)C[C@H]1C(C)(C)C(=O)[C@@H]2CC3C4=CC(=O)O[C@@H](c5ccoc5)[C@]4(C)CCC3C1(C)C2=O (some centres undefined),120%
3,NC(=NCCCCCCN=C(N)/N=C(\N)Nc1ccc(Cl)cc1)/N=C(\N)Nc1ccc(Cl)cc1,95.5%
4,CCN(CC)CCNC(=O)COc1ccc(OC)cc1,108%
5,COc1ccc2c(c1)OCc1c-2oc2cc(OC)ccc12,90.7%
6,CCOC(=O)n1ccn(C)c1=S,127%
7,CN(C)CCN(Cc1ccccc1)c1ccccn1,109%
8,CC(=O)O[C@@H]1CC2C(C)(C)C=CC(=O)[C@]2(C)C2CC[C@@]3(C)[C@H](c4ccoc4)OC(=O)C4OC43[C@@]21C (some centres undefined),119%
9,Nc1ccc(S(N)(=O)=O)cc1,116%
10,CC(=O)O[C@@H]1C[C@@]2(C)C(CC[C@@H]2C(C)=O)C2CCC3=CC(=O)CC[C@]3(C)C21 (some centres undefined),88.2%
11,NC(=O)c1ccc([N+](=O)[O-])cc1Cl,107%
12,CC(=O)OCC[N+](C)(C)C,118%
13,O=C(OCC(O)CO)c1ccccc1Nc1ccnc2cc(Cl)ccc12 (centres undefined),119%
14,O=c1cc(-c2ccccc2)oc2cccc(O)c12,99.1%
15,COc1c2ccoc2cc2oc(=O)ccc12,102%
16,COc1c2ccoc2nc2c(OC)c(OCC(O)C(C)(C)O)ccc12 (centres undefined),98%
17,CC[C@@]1(O)C(=O)OCc2c1cc1n(c2=O)Cc2cc3c(CN(C)C)c(O)ccc3nc2-1,121%
18,O=C(O[C@@H]1Cc2c(O)cc(O)cc2O[C@@H]1c1cc(O)c(O)c(O)c1)c1cc(O)c(O)c(O)c1,113%
19,COc1cccc2c1C(=O)c1c(O)c3c(c(O)c1C2=O)C[C@@](O)(C(=O)CO)C[C@@H]3OC1C[C@H](N)[C@H](O)[C@H](C)O1 (some centres undefined),87.4%
20,CC(Cc1ccc(O)c(O)c1)(NN)C(=O)O (centres undefined),111%
21,Nc1nc(/C(=C/CC(=O)O)C(=O)N[C@@H]2C(=O)N3C(C(=O)O)=CCS[C@H]23)cs1,117%
22,C/C=C/c1ccc(OC)cc1,98.6%
23,Cc1cccc(C(=O)O)c1O,91.3%
24,CC(C)c1ccc2c(c1)CCC1C(C)(C(N)=O)CCCC21C (centres undefined),103%
